{"source": "PubChem BioAssay AID463173", "about": "(ICCB-Longwood Screening Facility, Harvard Medical School, 2010)", "note": "Among all 52,000 compounds or so, about 4,300 (8.3%) were called active. No stated cut-off is given here; in the data, active means survival mostly below about 52% (no sharp cut-off); inactive means mostly above about 56%. Many of the other results were omitted from the sample, so actives are more common in it than they were."}
{"tested_on": "DeltatarO mutant", "assay": "S. aureus survival, RN4220 and DeltatarO strains – OD600, teichoic acid synthesis inhibitors, primary screen (AID 463173)", "details": "S. aureus RN4220 wild type/DeltatarO growth, OD600, 18 h, stronger effect = lower value, screened at 18.75 µg/mL (by protocol)"}
{"smiles": "COc1ccc(C2C(C(=O)Nc3cccnc3)=C(C)Nc3nc(SCc4ccccc4)nn32)cc1", "note": "(centres undefined)", "survival": "57% (inactive)"}
{"smiles": "NC(=O)c1c(NC(=O)c2noc3c2CCCC3)sc2c1CCCC2", "survival": "40% (active)"}
{"smiles": "CCCCc1nn2c(=O)cc(CN(CC)c3ccccc3)nc2s1", "survival": "73% (inactive)"}
{"smiles": "CC(=O)Nc1ccc(S(=O)(=O)Nc2cc(-c3cn4ccccc4n3)ccc2C)cc1", "survival": "67% (inactive)"}
{"smiles": "Cc1ccc(-n2nnc(-c3nsc(NC(=O)c4ccccc4C)n3)c2C)cc1Cl", "survival": "134% (inactive)"}
{"smiles": "CC(=O)c1cccc(NC(=O)CSc2nnc3ccc(-c4ccc(Br)cc4)nn23)c1", "survival": "75% (inactive)"}
{"smiles": "CC(=O)c1cccc(NC(=O)c2nc(-c3ccc(C)cc3)n3c2CCCCC3)c1", "survival": "34% (active)"}
{"smiles": "CCOc1ccc(N(CC)C(=O)c2cc3c(s2)-c2ccc(Cl)cc2SC3)cc1", "survival": "81% (inactive)"}
{"smiles": "COc1ccc(Cn2ccnc2SCC(=O)NCc2ccco2)cc1", "survival": "75% (inactive)"}
{"smiles": "CCc1c(C)nc2nncn2c1NCc1ccc(OC)cc1", "survival": "85% (inactive)"}
{"smiles": "CCc1ccccc1NC(=O)CN(c1cc(C(F)(F)F)ccc1Cl)S(=O)(=O)c1ccccc1", "survival": "44% (active)"}
{"smiles": "O=C(CSc1c2c(nc3cc(Cl)ccc13)CCCC2)N1CCN(c2ccccc2F)CC1", "survival": "50% (inactive)"}
{"smiles": "CCn1c(=O)cc(SCC(=O)NCc2ccc(OC)cc2OC)c2ccccc21", "survival": "66% (inactive)"}
{"smiles": "O=C(Nc1ccc(O)c(-c2nc3ccccc3o2)c1)c1cccs1", "survival": "75% (inactive)"}
{"smiles": "CC(C)CCNC(=O)c1c[nH]c2ccc(S(=O)(=O)Nc3cccc(C(F)(F)F)c3)cc2c1=O", "survival": "74% (inactive)"}
{"smiles": "Cc1cc(C)n2c(Nc3ccccc3)c(-c3ccccc3)nc2n1", "survival": "72% (inactive)"}
{"smiles": "Cc1cc(C)n(-c2nc(C)c(C)c(=O)n2CC(=O)Nc2ccc(Cl)c(Cl)c2)n1", "survival": "82% (inactive)"}
{"smiles": "CCOC(=O)CC(NC(=O)Cn1nnc(-c2ccccc2F)n1)c1ccccc1Cl", "note": "(centres undefined)", "survival": "77% (inactive)"}
{"smiles": "N#CC(C#N)=Cc1ccc(-c2cccc(C(F)(F)F)c2)o1", "survival": "114% (inactive)"}
{"smiles": "Cc1ccc(S(=O)(=O)c2cn(Cc3cccc(C)c3)c3cc4c(cc3c2=O)OCO4)cc1", "survival": "101% (inactive)"}
{"smiles": "COc1ccc(NC(=O)Cn2cc(C(=O)c3ccccc3)c(=O)c3cc(OC)ccc32)c(OC)c1", "survival": "92% (inactive)"}
{"smiles": "CCOC(=O)c1noc2nc(C)n(Cc3cccc(C#N)c3)c(=O)c12", "survival": "87% (inactive)"}
{"smiles": "CCc1ccc(NC(=O)CC2C(=O)N(c3ccc(Cl)cc3)C(=O)N2Cc2cccs2)cc1", "note": "(centres undefined)", "survival": "60% (inactive)"}
{"smiles": "CCc1nnc(NC(=O)c2cc(=O)c3cc(C)c(C)cc3o2)s1", "survival": "36% (active)"}
{"smiles": "COc1ccc(C(=O)Nc2nc3c(s2)CCCC3)cc1Cl", "survival": "53% (inactive)"}
{"smiles": "Cc1noc(-c2ccc(-c3noc(-c4cccc(F)c4)n3)cc2)n1", "survival": "76% (inactive)"}
{"smiles": "COc1cc(C(CC(=O)NCc2ccccc2)N2Cc3ccccc3C2=O)cc(OC)c1OC", "note": "(centres undefined)", "survival": "135% (inactive)"}
{"smiles": "CC(=O)Nc1nonc1-c1nnc(SCc2ccccc2)n1C", "survival": "44% (inactive)"}
{"smiles": "Cc1cccc(C(=O)Nc2ccc(N3CCC(CCN4CCOCC4)CC3)c(C(=O)O)c2)c1", "survival": "66% (inactive)"}
{"smiles": "Cc1c(Cl)cccc1Nc1nn2c(=O)c3ccc(C(=O)NCCc4ccccc4)cc3nc2s1", "survival": "98% (inactive)"}
{"smiles": "COC(=O)Cn1c(SCCOc2ccccc2Cl)nc2ccccc21", "survival": "42% (active)"}
{"smiles": "COc1ccc(Cl)cc1NC(=O)N1CCC(CN2CCCCCC2)CC1", "survival": "79% (inactive)"}
{"smiles": "COc1ccc(S(=O)(=O)Nc2cc(-c3cn4ccc(C)cc4n3)ccc2C)cc1OC", "survival": "62% (inactive)"}
{"smiles": "COc1ccc(NC(=O)CCn2c(=O)c3cccn3c3cccnc32)c(OC)c1", "survival": "103% (inactive)"}
{"smiles": "Cc1ccc(-c2cn3c(n2)sc2cc(C(=O)N4CCCCC4)ccc23)cc1", "survival": "79% (inactive)"}
{"smiles": "Cc1ccc(Nc2c(-c3ccc(C)cc3)nc3c(C)cccn23)cc1", "survival": "9% (active)"}
{"smiles": "O=C(N/N=C/c1ccco1)C1CN(S(=O)(=O)c2ccccc2)CCN1S(=O)(=O)c1ccccc1", "note": "(centres undefined)", "survival": "1% (active)"}
{"smiles": "Cc1ncc(CO)c2c1Oc1nc(-c3ccc(F)cc3)nc(SCC(=O)N3CCCCC3)c1C2", "survival": "52% (inactive)"}
{"smiles": "CCOC(=O)c1c(NC(=O)c2ccc(OC)cc2)sc2c1CCCCC2", "survival": "2% (active)"}
{"smiles": "CCC(C)NC(=O)c1sc2nc(C)c(C(=O)Nc3ccc(C)cc3C)c(-c3ccc(NC(C)=O)cc3)c2c1N", "note": "(centres undefined)", "survival": "88% (inactive)"}
{"smiles": "Cc1cc(C)c2c(=O)c3c(oc2c1)C(=O)N(Cc1ccco1)C3c1ccc(F)cc1", "note": "(centres undefined)", "survival": "53% (inactive)"}
{"smiles": "COc1ccccc1C(=O)N(Cc1nc(-c2cccc(C)c2)no1)C(C)C", "survival": "62% (inactive)"}
{"smiles": "Cc1nc2nc(SCC(=O)NC3CCC(C)CC3)nn2c(C)c1Cc1ccccc1Cl", "note": "(centres undefined)", "survival": "83% (inactive)"}
{"smiles": "Cc1cc(C)c(-c2n[nH]c3c2C(c2ccccc2F)N(CCO)C3=O)c(O)c1", "note": "(centres undefined)", "survival": "77% (inactive)"}
{"smiles": "CCc1ccc(NC(=O)Cn2c(=O)n(-c3ccccc3)c(=O)c3ccc(C(=O)NCc4ccc5c(c4)OCO5)cc32)cc1", "survival": "112% (inactive)"}
{"smiles": "COc1nc(-c2ccc(C)cc2)ccc1-c1noc(-c2ccccc2Br)n1", "survival": "19% (active)"}
{"smiles": "COc1cc(NC(=O)CSc2nc3nc(C)c(Cc4ccccc4)c(C)n3n2)cc(OC)c1OC", "survival": "80% (inactive)"}
{"smiles": "Fc1ccc(C2=CC(c3ccc(F)cc3)n3c(nc4ccccc43)N2)cc1", "note": "(centres undefined)", "survival": "87% (inactive)"}
{"smiles": "COc1ccccc1N1CCN(C(=O)Cc2c(C(=O)O)c(C)cn2C)CC1", "survival": "-5% (active)"}
{"smiles": "C#CCSc1nc(-c2ccccc2)cc(-c2ccccc2)c1C#N", "survival": "40% (active)"}
{"smiles": "COC(=O)C1CCN(C(c2ccccc2)c2sc3nc(-c4ccco4)nn3c2O)CC1", "note": "(centres undefined)", "survival": "57% (inactive)"}
{"smiles": "Cc1cc(F)ccc1NC(=O)CCS(=O)(=O)c1cccc2nsnc12", "survival": "59% (inactive)"}
{"smiles": "Cc1ccc(-n2nnnc2CNC(=O)C(C)(C)C)cc1C", "survival": "46% (active)"}
{"smiles": "Cc1ccc(CNC(=O)c2cc3ccc4cccnc4c3[nH]2)cc1", "survival": "32% (active)"}
{"smiles": "Cc1nnc2c(Nc3ccccc3I)nc3nonc3n12", "survival": "77% (inactive)"}
{"smiles": "Cc1ccc(C(=O)c2cn(Cc3ccc(Cl)cc3)c3nc(C)ccc3c2=O)cc1", "survival": "34% (inactive)"}
{"smiles": "CCOc1ccccc1N(CC)C(=O)Nc1cn(C)c(=O)c2ccccc12", "survival": "94% (inactive)"}
{"smiles": "CC1CCCN(S(=O)(=O)c2ccc(NC(=O)CSc3nc4ccccc4o3)cc2)C1", "note": "(centres undefined)", "survival": "58% (inactive)"}
{"smiles": "CCOC(=O)N1CCC(NC(=O)c2cnn(-c3ccccc3)c2C2CCN(C(=O)OC(C)(C)C)CC2)CC1", "survival": "117% (inactive)"}
